Data published in PubChem BioAssay (Tox21).
Results filed as inconclusive are left out. Calls of active or inactive are those of the source. Unless noted, calls follow the shape of the dose curve; as a rule, active = well fitted curve in the direction sought with a large enough effect in the repeat runs; inconclusive = weak or mixed curves; inactive = no such curve, though single readings can be large; an effect the other way counts as inactive or inconclusive.

Columns and labels:
[1] = target: Estrogen receptor beta (Homo sapiens) (UniProt Q92731); experiment: qHTS assay to identify small molecule agonists of the estrogen receptor beta (ER-beta) signaling pathway (AID 1259377; active = well fitted activation curve with a large enough effect in the signal ratio in the repeat runs, not every such curve was filed as active; the % refers to the signal ratio); conditions: ER-beta-UAS-bla HEK293T, beta-lactamase FRET ratio, 16 h; series mostly up to 92.4 µM
Estrogen receptor beta (Homo sapiens), sequence (Q92731 whole entry, looked up): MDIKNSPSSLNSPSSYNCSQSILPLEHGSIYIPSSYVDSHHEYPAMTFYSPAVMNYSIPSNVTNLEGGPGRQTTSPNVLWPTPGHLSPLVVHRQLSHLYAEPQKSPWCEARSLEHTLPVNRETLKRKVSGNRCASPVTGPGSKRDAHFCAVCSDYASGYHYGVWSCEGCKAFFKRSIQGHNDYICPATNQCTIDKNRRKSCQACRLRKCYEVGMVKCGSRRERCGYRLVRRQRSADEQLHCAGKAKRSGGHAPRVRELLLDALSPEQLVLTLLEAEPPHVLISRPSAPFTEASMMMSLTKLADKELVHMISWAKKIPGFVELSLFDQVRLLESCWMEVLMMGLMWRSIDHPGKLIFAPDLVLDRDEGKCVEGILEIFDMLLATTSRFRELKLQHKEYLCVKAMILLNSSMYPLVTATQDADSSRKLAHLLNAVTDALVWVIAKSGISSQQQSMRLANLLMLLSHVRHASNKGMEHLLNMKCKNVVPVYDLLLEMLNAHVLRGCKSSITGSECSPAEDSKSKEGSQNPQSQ
How it was run: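 ER-beta-UAS-bla HEK293T cells in medium with 2% charcoal-stripped FBS were exposed to compounds for 16 h at 37C. Beta-lactamase reporter activity was read as fluorescence after 2 h with LiveBLAzer B/G FRET substrate at room temperature.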

[2] = target: Estrogen receptor beta (Homo sapiens) (UniProt Q92731); experiment: qHTS assay to identify small molecule antagonists of the estrogen receptor beta (ER-beta) signaling pathway (AID 1259378; active = well fitted inhibition curve with a large enough effect in the signal ratio in the repeat runs, not every such curve was filed as active; the % refers to the signal ratio); conditions: ER-beta-UAS-bla HEK293T, beta-lactamase FRET ratio, 16 h; series mostly up to 92.4 µM
How it was run: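 Antagonist mode: compounds added to beta-lactamase reporter HEK293T ER-beta-UAS cells stimulated with E2 (1nM final), 16 hr at 37C. LiveBLAzer B/G FRET substrate, 2 hours room temperature, fluorescence read-out.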

[3] = qHTS assay to identify small molecule agonists of the androgen receptor (AR) signaling pathway in the presence of an antagonist - cell viability counter screen (AID 1259379); conditions: MDA-kb2 viability, CellTiter-Fluor, 16 h; series mostly up to 92.4 µM;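 also: MDA-kb2 human breast cancer cells carrying an MMTV luciferase reporter; nearly all actives have a fitted effect of over 25% in size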
How it was run: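 Cytotoxicity counter-screen run in the same wells as the nilutamide-challenged (3.0 µM final) AR agonist assay in MDA-kb2 cells. Compounds tested at 15 concentrations for 16 h, 37 °C without CO2; CellTiter-Fluor fluorescence read.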

[4] = qHTS assay to identify small molecule agonists of the estrogen receptor beta (ER-beta) signaling pathway - cell viability counter screen (AID 1259380); conditions: ER-beta-bla HEK293T viability, CellTiter-Glo luminescence, 16 h; series mostly up to 92.4 µM; also: nearly all actives have a fitted effect of over 30% in size
How it was run: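 Cell viability counter screen: CellTiter-Glo luminescence (30 min, room temperature) measured in the same wells as the beta-lactamase readout, after 16 hr compound exposure at 37C of ER-beta-bla HEK293T cells in 2% charcoal-stripped FBS medium.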

[5] = qHTS assay to identify small molecule antagonists of the estrogen receptor beta (ER-beta) signaling pathway - cell viability counter screen (AID 1259382); conditions: ER-beta-UAS-bla HEK293T viability, CellTiter-Glo luminescence, 16 h; series mostly up to 92.4 µM;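 also: HEK293T cells carrying ER-beta-UAS-bla reporter stimulated with estradiol; nearly all actives have a fitted effect of over 55% in size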
How it was run: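 Cytotoxicity was measured in the same wells by CellTiter-Glo luminescence after 30 min at room temperature. Cells were ER-beta-bla HEK293T in charcoal-stripped serum, given compound together with 1 nM E2 and incubated 16 h at 37C.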

[6] = qHTS assay to identify small molecule agonists or antagonists of the thyroid stimulating hormone receptor (TSHR) signaling pathway - wild type cell line counter screen (AID 1259384; calls by dose curve); conditions: HEK293 wild type, cAMP HTRF counter-screen; series mostly up to 92.4 µM
How it was run: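 Counter screen in untransfected Hek293: compounds (15-point titration, triplicate) plus phosphodiesterase inhibitor Ro20-1724 added after 18 h plating; 30 min RT. Intracellular cAMP via competitive d2/cryptate immunoassay, 1 h incubation.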

[7] = target: Thyrotropin receptor (Homo sapiens) (UniProt P16473); experiment: qHTS assay to identify small molecule antagonists of the thyroid stimulating hormone receptor (TSHR) signaling pathway (AID 1259385; calls by dose curve; also: nearly all actives have a fitted effect of over 20% in size); conditions: TSHR-HEK293 cAMP HTRF, TSH-stimulated antagonist mode; series mostly up to 92.4 µM
Thyrotropin receptor (Homo sapiens), sequence (P16473 whole entry, looked up): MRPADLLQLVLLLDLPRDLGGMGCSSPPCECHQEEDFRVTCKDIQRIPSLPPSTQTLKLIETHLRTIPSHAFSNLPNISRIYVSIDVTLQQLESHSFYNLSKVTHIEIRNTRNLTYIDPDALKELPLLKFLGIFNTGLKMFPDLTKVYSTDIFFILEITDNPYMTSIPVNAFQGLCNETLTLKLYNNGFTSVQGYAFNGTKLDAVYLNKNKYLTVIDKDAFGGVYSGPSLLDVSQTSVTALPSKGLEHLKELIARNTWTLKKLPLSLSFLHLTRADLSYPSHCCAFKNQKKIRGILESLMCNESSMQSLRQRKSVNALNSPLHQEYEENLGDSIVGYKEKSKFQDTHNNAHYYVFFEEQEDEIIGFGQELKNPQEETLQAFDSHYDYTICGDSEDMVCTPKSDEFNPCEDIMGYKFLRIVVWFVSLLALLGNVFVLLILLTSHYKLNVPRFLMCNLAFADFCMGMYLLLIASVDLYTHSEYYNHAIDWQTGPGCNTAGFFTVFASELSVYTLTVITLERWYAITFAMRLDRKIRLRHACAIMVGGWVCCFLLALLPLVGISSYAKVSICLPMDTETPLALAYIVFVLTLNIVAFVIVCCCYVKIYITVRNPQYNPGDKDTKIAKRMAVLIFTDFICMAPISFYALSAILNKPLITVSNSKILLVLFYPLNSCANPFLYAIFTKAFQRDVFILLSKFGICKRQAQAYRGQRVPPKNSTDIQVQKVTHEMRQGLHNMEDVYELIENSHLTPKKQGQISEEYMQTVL
How it was run: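 Antagonist mode: compound-treated TSHR-expressing HEK293 cells were stimulated with 1.5 ng/mL TSH (final) in presence of Ro20-1724 for 30 min at RT. HTRF cAMP detection after 1 h; each compound tested at 15 concentrations, triplicate.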

[8] = qHTS assay to identify small molecule agonists of the estrogen receptor alpha (ER-alpha) signaling pathway in the presence of an antagonist - cell viability counter screen (AID 1259386); conditions: VM7Luc4E2 viability, CellTiter-Fluor fluorescence, 22 h; series mostly up to 92.4 µM; also: nearly all actives have a fitted effect of over 30% in size
How it was run: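 Compounds tested at 15 concentrations for 22 h at 37C alongside 10.0nM (final) ICI-182,780 antagonist, in VM7Luc4E2 cells grown in phenol red-free, charcoal-stripped medium. Viability read by CellTiter-Fluor fluorescence after 1 h reagent incubation.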

[9] = qHTS assay to identify small molecule antagonists of the progesterone receptor (PR) signaling pathway - cell viability counter screen (AID 1346798); conditions: PR-UAS-bla HEK293T viability, CellTiter-Glo luminescence, 16 h; series mostly up to 92.4 µM; also: nearly all actives have a fitted effect of over 50% in size
How it was run: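 PR-UAS-bla HEK293T cells, 3,000/well in 2% charcoal-stripped FBS medium, dosed with compounds plus R5020 agonist and incubated 16 h at 37C. Viability then measured in the same wells by CellTiter-Glo luminescence after 30 min at RT.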

[10] = qHTS assay to identify small molecule agonists of the progesterone receptor (PR) signaling pathway - cell viability counter screen (AID 1346799; calls by dose curve; also: nearly all actives have a fitted effect of over 45% in size); conditions: PR-UAS-bla HEK293T viability, CellTiter-Glo luminescence, 16 h; series mostly up to 92.4 µM
How it was run: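 Counter screen in the PR-UAS-bla HEK293T wells (2% charcoal-stripped FBS, 16 h compound exposure at 37 C) after the bla read. CellTiter-Glo added, 30 min at room temperature, luminescence read as cell viability.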

[11] = qHTS assay to identify small molecule antagonists of the TGF-beta/Smad signaling pathway - cell viability counter screen (AID 1346824); conditions: SBE-bla HEK293T viability, CellTiter-Glo luminescence; series mostly up to 76.8 µM; also: nearly all actives have a fitted effect of over 50% in size
How it was run: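 Cytotoxicity counter-screen run in the same wells as the beta-lactamase Smad reporter read: CellTiter-Glo luminescence after 30 min at room temperature. HEK 293T SBE-bla cells had 5 hr compound exposure at 37 C with TGF-beta1 (0.25 ng/mL stock).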

[12] = qHTS assay to identify small molecule agonists of the TGF-beta/Smad signaling pathway - cell viability counter screen (AID 1346829); conditions: SBE-bla HEK293T viability, CellTiter-Glo luminescence, 5 h; series mostly up to 76.8 µM; also: top concentration of the series differs between compounds; nearly all actives have a fitted effect of over 45% in size
How it was run: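 Here the cytotoxicity of library compounds is measured in SBE-bla HEK 293T cells treated for 5 hr, using CellTiter-Glo added to wells already read for the beta-lactamase reporter.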

[13] = qHTS assay to identify small molecule agonists of the TGF-beta/Smad signaling pathway (AID 1346859; active = well fitted activation curve with a large enough effect in the signal ratio in the repeat runs, not every such curve was filed as active; the % refers to the signal ratio); conditions: SBE-bla HEK293T, TGF-beta/Smad beta-lactamase reporter, 5 h; series mostly up to 76.8 µM
How it was run: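 SBE-bla HEK293T cells plated overnight, then compound exposure for 5 h at 37 C. Beta-lactamase reporter read with LiveBLAzer B/G FRET substrate after 2 h at room temperature, fluorescence at 405 nm excitation, 460/530 nm emission.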

[14] = target: Thyrotropin-releasing hormone receptor (Homo sapiens) (UniProt P34981); experiment: qHTS assay to identify small molecule antagonists of the thyrotropin-releasing hormone receptor (TRHR) signaling pathway (AID 1346877; active = well fitted inhibition curve with a large enough effect in the repeat runs, not every such curve was filed as active); conditions: TRHR-HEK293, TRH-induced calcium fluorescence, antagonist mode; series mostly up to 51.3 µM
Thyrotropin-releasing hormone receptor (Homo sapiens), sequence (P34981 whole entry, looked up): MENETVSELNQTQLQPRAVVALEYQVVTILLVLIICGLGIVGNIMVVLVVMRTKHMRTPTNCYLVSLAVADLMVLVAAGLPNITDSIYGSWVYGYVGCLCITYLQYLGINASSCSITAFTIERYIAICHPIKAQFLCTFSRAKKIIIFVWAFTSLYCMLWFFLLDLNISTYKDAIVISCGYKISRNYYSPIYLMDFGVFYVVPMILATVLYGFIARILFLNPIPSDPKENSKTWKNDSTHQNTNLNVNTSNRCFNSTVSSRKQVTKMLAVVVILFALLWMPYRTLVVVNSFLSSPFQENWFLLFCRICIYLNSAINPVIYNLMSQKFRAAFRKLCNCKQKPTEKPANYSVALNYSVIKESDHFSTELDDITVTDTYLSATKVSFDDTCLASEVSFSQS
How it was run: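 Antagonist mode: after a 5 min room-temperature compound exposure, cells were stimulated with 1 nM (final) TRH. Dye-loaded TRHR-HEK293 cells were used, and calcium-dependent fluorescence was followed for 3 min, with 15-point titrations run in triplicate.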

[15] = target: Thyrotropin-releasing hormone receptor (Homo sapiens) (UniProt P34981); experiment: qHTS assay to identify small molecule agonists of the thyrotropin-releasing hormone receptor (TRHR) signaling pathway (AID 1346891; calls by dose curve); conditions: TRHR-HEK293 calcium fluorescence, agonist mode; series mostly up to 57.6 µM
How it was run: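 HEK293 cells expressing TRHR plated 18 h at 37 C/5% CO2, calcium dye-loaded 2 h at 37 C, then compound added (agonist mode); kinetic calcium fluorescence read 3 min at 1 s intervals; 15 concentrations in triplicate.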

[16] = target: Estrogen receptor (Homo sapiens) (UniProt P03372); experiment: qHTS assay to identify small molecule agonists of the estrogen receptor alpha (ER-alpha) signaling pathway in the presence of an antagonist (AID 1259383; calls by dose curve; also: top concentration of the series differs between compounds; nearly all actives have a fitted effect of over 15% in size); conditions: VM7Luc4E2 cells, ERE-luciferase, +ICI-182,780, 22 h; series mostly up to 92.4 µM
Estrogen receptor (Homo sapiens), sequence (P03372 whole entry, looked up): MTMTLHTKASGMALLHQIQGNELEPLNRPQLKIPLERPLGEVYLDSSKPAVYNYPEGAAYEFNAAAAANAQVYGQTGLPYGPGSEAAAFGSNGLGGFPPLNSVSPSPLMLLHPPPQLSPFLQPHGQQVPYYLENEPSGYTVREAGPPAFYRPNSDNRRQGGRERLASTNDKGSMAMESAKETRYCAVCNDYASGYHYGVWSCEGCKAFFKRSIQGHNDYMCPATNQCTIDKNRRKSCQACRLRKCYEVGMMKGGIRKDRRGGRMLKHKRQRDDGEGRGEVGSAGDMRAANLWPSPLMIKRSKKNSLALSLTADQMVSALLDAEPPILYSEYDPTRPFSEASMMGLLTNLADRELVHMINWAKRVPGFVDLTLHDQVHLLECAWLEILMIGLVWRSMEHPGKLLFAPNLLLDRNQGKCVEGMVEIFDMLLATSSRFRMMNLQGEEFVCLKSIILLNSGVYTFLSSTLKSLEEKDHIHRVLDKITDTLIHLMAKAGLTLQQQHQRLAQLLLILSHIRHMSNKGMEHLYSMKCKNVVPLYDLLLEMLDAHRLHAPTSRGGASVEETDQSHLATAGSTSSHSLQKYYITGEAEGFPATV
How it was run: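 Agonist-mode confirmation run in the presence of 10.0nM (final) ICI-182,780 antagonist. The reporter was ERE-driven luciferase in VM7Luc4E2 cells, grown in charcoal-stripped serum. Cells were exposed to 15-concentration compound series for 22hr, then ONE-Glo luminescence was read.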

[17] = target: Progesterone receptor (Homo sapiens) (UniProt P06401); experiment: qHTS assay to identify small molecule agonists of the progesterone receptor (PR) signaling pathway (AID 1346784; calls by dose curve; also: nearly all actives have a fitted effect of over 30% in size); conditions: PR-UAS-bla HEK293T, beta-lactamase FRET ratio, 16 h; series mostly up to 92.4 µM
Progesterone receptor (Homo sapiens), sequence (P06401 whole entry, looked up): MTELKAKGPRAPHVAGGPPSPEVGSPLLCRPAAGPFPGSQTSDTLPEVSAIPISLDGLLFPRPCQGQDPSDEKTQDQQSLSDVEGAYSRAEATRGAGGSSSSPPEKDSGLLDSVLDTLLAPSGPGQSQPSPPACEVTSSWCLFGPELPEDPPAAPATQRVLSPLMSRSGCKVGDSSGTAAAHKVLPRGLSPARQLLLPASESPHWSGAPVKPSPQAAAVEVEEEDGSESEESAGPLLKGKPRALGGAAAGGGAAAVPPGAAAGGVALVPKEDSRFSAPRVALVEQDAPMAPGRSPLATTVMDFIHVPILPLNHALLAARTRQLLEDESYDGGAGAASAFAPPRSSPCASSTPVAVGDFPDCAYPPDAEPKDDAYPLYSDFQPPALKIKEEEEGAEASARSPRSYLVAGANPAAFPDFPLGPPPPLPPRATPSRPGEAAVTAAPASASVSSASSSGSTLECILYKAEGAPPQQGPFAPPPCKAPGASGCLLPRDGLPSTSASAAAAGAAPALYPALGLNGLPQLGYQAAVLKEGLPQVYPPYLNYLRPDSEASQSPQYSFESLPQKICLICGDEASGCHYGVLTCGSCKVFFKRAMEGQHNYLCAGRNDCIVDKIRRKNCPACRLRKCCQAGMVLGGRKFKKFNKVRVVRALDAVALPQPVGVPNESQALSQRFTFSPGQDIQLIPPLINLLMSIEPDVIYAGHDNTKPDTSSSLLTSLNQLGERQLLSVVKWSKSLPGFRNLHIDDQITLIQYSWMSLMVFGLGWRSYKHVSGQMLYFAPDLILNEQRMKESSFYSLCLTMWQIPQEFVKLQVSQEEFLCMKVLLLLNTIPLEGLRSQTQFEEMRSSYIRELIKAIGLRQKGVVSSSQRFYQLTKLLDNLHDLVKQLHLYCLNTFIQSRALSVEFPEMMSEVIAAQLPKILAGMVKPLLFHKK
How it was run: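 PR-UAS-bla HEK 293T cells (beta-lactamase reporter under UAS) in 2% charcoal-stripped FBS, dosed with 23 nL compound after 6 hr, incubated 16hr at 37C. LiveBLAzer B/G FRET substrate added, fluorescence read after 2 hours.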

[18] = target: Progesterone receptor (Homo sapiens) (UniProt P06401); experiment: qHTS assay to identify small molecule antagonists of the progesterone receptor (PR) signaling pathway (AID 1346795; active = well fitted inhibition curve with a large enough effect in the signal ratio in the repeat runs, not every such curve was filed as active; the % refers to the signal ratio); conditions: PR-UAS-bla HEK293T, beta-lactamase FRET ratio, 16 h; series mostly up to 92.4 µM
How it was run: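 PR-UAS-bla HEK293T cells with beta-lactamase reporter under UAS control, in 2% charcoal-stripped FBS, treated with compounds plus 1 nM promegestone (R5020, final) for 16 hr at 37C. Read-out: FRET beta-lactamase substrate fluorescence after 2 hr at room temperature.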

[19] = qHTS assay to identify small molecule antagonists of the sonic hedgehog signaling (Shh) pathway (AID 1259369; calls by dose curve; also: nearly all actives have a fitted effect of over 45% in size); conditions: NIH/3T3 Gli1-Luc reporter, Shh antagonist, luminescence 24 h; series mostly up to 92.4 µM
How it was run: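 Antagonist mode: compound added to 3T3 Gli1-Luc cells followed by conditioned-medium stimulation, 24 h at 37 C, 5% CO2. Inhibition taken as loss of Gli1-driven luciferase luminescence.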

[20] = target: Androgen receptor (Homo sapiens) (UniProt P10275); experiment: qHTS assay to identify small molecule agonists of the androgen receptor (AR) signaling pathway in the presence of an antagonist (AID 1259381; calls by dose curve; also: nearly all actives have a fitted effect of over 15% in size); conditions: MDA-kb2 MMTV-luciferase, AR agonist + nilutamide, 16 h; series mostly up to 42.5 µM
Androgen receptor (Homo sapiens), sequence (P10275 whole entry, looked up): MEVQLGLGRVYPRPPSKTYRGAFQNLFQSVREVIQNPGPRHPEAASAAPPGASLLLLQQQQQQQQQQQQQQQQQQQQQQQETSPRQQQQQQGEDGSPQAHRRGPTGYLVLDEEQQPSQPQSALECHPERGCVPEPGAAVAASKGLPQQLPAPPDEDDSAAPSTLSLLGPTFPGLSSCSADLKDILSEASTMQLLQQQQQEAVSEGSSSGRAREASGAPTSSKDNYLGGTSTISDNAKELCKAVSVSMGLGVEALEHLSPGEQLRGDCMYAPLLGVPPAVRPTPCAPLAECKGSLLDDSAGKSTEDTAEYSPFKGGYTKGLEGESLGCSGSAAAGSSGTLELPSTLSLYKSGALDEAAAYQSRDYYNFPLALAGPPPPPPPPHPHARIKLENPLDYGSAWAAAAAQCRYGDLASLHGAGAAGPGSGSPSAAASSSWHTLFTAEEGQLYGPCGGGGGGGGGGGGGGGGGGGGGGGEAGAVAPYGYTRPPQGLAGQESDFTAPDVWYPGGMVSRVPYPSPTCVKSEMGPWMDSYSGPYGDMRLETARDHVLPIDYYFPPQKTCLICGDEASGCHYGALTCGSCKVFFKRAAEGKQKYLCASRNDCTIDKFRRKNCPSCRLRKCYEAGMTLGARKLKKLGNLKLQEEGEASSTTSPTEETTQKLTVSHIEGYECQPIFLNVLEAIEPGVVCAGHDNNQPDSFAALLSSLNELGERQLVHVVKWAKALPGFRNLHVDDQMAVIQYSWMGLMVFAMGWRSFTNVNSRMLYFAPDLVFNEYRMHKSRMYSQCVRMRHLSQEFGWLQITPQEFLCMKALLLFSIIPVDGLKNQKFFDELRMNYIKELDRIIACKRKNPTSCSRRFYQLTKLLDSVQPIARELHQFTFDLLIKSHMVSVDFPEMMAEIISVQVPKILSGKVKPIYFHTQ
How it was run: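 Agonist-mode confirmation run against 3.0 uM final nilutamide: compounds titrated at 15 concentrations onto MDA-kb2 MMTV-luciferase reporter cells. Luminescence measured with ONE-Glo following 16 hr incubation, 37C, 0% CO2.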

Measured: Potency

CC(C)(C)OC(=O)c1cccc(N)c1
not listed: [16] | [17] | [18] | [19] | [20]
inactive: all other assays above

CCC(C(=O)NC(=O)NC(C)=O)c1ccccc1 (centres undefined)
not listed: [14] | [19] | [20]
inactive: all other assays above

CCCCCCCCCCCCCCC(=O)O
not listed: [1] | [2] | [3] | [5] | [11] | [17] | [18] | [20]
inactive: all other assays above

CCCOC(=O)CC
not listed: [10] | [17] | [19]
inactive: all other assays above

O=C(CO)[C@@H](O)[C@H](O)[C@@H](O)CO
not listed: [19] | [20]
inactive: all other assays above

CCN[C@H]1C[C@H](C)S(=O)(=O)c2sc(S(N)(=O)=O)cc21
not listed: [6] | [19] | [20]
inactive: all other assays above

CN(C)C(=O)Oc1ccc[n+](C)c1
not listed: [1] | [2] | [3] | [6] | [14] | [15] | [20]
inactive: all other assays above

CCNS(=O)(=O)c1ccc(C)cc1
not listed: [5] | [6] | [7] | [12] | [14] | [18] | [19] | [20]
inactive: all other assays above

CCCO[Si](OCCC)(OCCC)OCCC
not listed: [6] | [12] | [14] | [19] | [20]
inactive: all other assays above

C[C@H]1C[C@H]2[C@@H]3CCC4=CC(=O)C=C[C@]4(C)[C@H]3C(=O)C[C@]2(C)[C@@]1(O)C(=O)CO
not listed: [1] | [2] | [10] | [12] | [19] | [20]
inactive: all other assays above

CC(=O)N1C[C@H](O)C[C@H]1C(=O)O
not listed: [3] | [12] | [14] | [18] | [19]
inactive: all other assays above

NC(CCC(=O)O)C(=O)O (centres undefined)
not listed: [1] | [2] | [19] | [20]
inactive: all other assays above

Cc1ccccc1N=C(N)N=C(N)N
not listed: [1] | [2] | [16] | [19] | [20]
inactive: all other assays above

CC(=O)O[C@@]12CO[C@@H]1C[C@H](O)[C@@]1(C)C(=O)[C@H](O)C3=C(C)[C@@H](OC(=O)[C@H](O)[C@@H](NC(=O)OC(C)(C)C)c4ccccc4)C[C@@](O)([C@@H](OC(=O)c4ccccc4)[C@H]21)C3(C)C
not listed: [3] | [6] | [7] | [9] | [10] | [14] | [15] | [19]
inactive: all other assays above

COc1ccnc(CS(=O)c2nc3cc(OC(F)F)ccc3[nH]2)c1OC (centres undefined)
not listed: [1] | [2] | [4] | [12] | [14] | [15] | [19] | [20]
inactive: all other assays above

c1coc(CNc2ncnc3nc[nH]c23)c1
not listed: [1] | [2] | [10] | [19] | [20]
inactive: all other assays above

CCN(CC#N)c1cccc(C)c1
inactive: [4] | [16] | [8] | [17] | [18] | [9] | [10] | [11] | [13]
